Bioassay records as filed in PubChem BioAssay.
Rows were chosen to be rich in hits. Some 10% of all compounds tested hit in one or more screens of this group.
VP16 counter: VP16 counterscreen qHTS for inhibitors of ROR gamma transcriptional activity. actives 3.5% (n = 310,000). Potency, µM (series often up to 53.6 µM), inactives show at the top dose activity, negative = inhibition, actives largely listed as inhibitors. Drosophila S2 Gal4-VP16 UAS-luciferase, luminescence, 20 h;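 note: Gal4-VP16 expression switched on by copper sulfate through the metallothionein promoter; % is set by controls: 0 for no effect and ±100 for the full control effect; nearly all actives have a fitted effect of over 50% in size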
SW480 rereplic: A quantitative high throughput screen for small molecules that induce DNA re-replication in SW480 colon adenocarcinoma cells; Potency, µM (top dose mostly 46.1 µM), without a hit: at the top dose re-replication activation, hits mostly activators; SW480 DNA re-replication, Hoechst DNA content imaging, 48 h; actives 1.8% (n = 340,000); AID 624297, 2012; note: % of control where 0% means no effect; nearly all actives have a fitted effect of over 55% in size
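Readout is total intensity of Hoechst-stained nuclei, excited at 405 nm and collected at 500-530 nm. Compound treatment lasted 48 hr at 37 C in 5% CO2 before staining.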
MCF10A rereplic: A quantitative high throughput screen for small molecules that induce DNA re-replication in MCF 10a normal breast cells; MCF 10A DNA re-replication, Hoechst nuclear intensity, 48 h; Potency, µM (highest dose often 46.1 µM), inactives show top-dose activity, positive = re-replication, hits mostly activators; actives 2.9% (n = 350,000); AID 624296, 2012; note: % of control where 0% means no effect; nearly all actives have a fitted effect of over 50% in size
KB-V1 cytotox: qHTS assay for MDR1-selective chemotherapeutics: Primary screen using the drug-selected MDR subline cells KB-V1 | Potency, µM (doses to about 46.1 µM), hits mostly cytotoxic | actives 3.4% (n = 400,000) | AID 1347076, 2019 | KB-V1 MDR cells viability, CellTiter-Glo, 72 h; note: % is set by controls: 0 for no effect and ±100 for the full control effect; nearly all actives have a fitted effect of over 60% in size
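Following 72 h at 37 degrees C with compound, KB-V1 cell viability was read by CellTiter-Glo luminescence, medium being phenol-red-free DMEM plus 10% FBS; concentration-response parameters came from normalized, curve-fitted qHTS data.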
KB-3-1 tox: qHTS assay for MDR1-selective chemotherapeutics: Primary screen using the parental adenocarcinoma cell KB-3-1. KB-3-1 viability, CellTiter-Glo ATP luminescence, 72 h. Potency, µM (doses to about 46.1 µM), most hits filed as cytotoxic. actives 1.4% (n = 400,000). AID 1347075, 2019; note: % is set by controls: 0 for no effect and ±100 for the full control effect; nearly all actives have a fitted effect of over 60% in size
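Parental KB-3-1 viability, qHTS format: 72 h compound exposure, 37 °C; CellTiter-Glo; media-only wells and DMSO plates as controls; concentration-effect fits on corrected data.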
RORg inh: qHTS for inhibitors of ROR gamma transcriptional activity. Drosophila S2 Gal4-RORgamma UAS-luciferase reporter, 20 h. Potency, µM (titrated, usually from 53.6 µM), without a hit: at the top dose activity change, negative = inhibition, actives largely listed as inhibitors. actives 5.4% (n = 310,000); note: % is set by controls: 0 for no effect and ±100 for the full control effect; nearly all actives have a fitted effect of over 60% in size
Target sequence (P51450 whole entry, looked up, the tested form may be a part): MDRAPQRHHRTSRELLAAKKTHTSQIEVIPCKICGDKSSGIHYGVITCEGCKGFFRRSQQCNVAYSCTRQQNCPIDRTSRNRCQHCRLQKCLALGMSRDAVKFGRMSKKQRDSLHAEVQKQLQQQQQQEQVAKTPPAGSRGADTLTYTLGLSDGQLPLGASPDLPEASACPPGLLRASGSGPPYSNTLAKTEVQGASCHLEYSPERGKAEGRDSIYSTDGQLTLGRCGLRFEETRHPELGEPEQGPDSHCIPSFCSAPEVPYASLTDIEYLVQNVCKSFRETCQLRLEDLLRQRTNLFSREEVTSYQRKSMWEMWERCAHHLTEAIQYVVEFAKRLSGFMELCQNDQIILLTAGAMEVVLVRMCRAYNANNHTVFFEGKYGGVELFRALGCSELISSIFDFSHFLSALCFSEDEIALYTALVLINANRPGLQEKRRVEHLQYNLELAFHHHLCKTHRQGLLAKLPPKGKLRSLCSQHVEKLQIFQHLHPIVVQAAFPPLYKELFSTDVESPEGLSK
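Using a luciferase readout, inhibitors were identified by reduced reporter activity in Drosophila cells coexpressing a copper-inducible Gal4–ROR gamma fusion and UAS-driven Photinus luciferase, incubated 20 hr after 700 uM copper sulfate.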
Starred values were filed as active, the others as inactive; [ ] = dose if it differs, or a comment. Calls come from the whole dose curve; as a rule, active = well fitted curve in the direction sought with a large enough effect; inconclusive = small, poorly fitted or top-dose-only effect, or another doubt; inactive = no such curve, though single readings can be large; an effect the other way counts as inactive or inconclusive. Potency is the fitted concentration of half-maximal effect.

Screening CC1CC(NC(=O)c2c(O)nc3ccccn3c2=O)CC(C)(C)C1 (centres undefined) returned SW480 rereplic -4.0%, MCF10A rereplic -4.3%, KB-V1 cytotox 20.6µM* and KB-3-1 tox inactive.
`COc1ccc(C(=O)Oc2cccc3cccnc23)cc1[N+](=O)[O-]` gave VP16 counter 3.16µM*, SW480 rereplic inconclusive, MCF10A rereplic inconclusive, KB-V1 cytotox inactive, KB-3-1 tox inactive and RORg inh 2.24µM*.
Screening CCN(CC(=O)Nc1c(F)cccc1F)C(=O)C1CCN(c2ncnc3sc(C)c(C)c23)CC1 returned SW480 rereplic 2.7%, MCF10A rereplic 16.6%, KB-V1 cytotox 13µM* and KB-3-1 tox inactive.
`CCOc1ccccc1NC(=O)C1CCN(S(=O)(=O)c2c(C)noc2/C=C/c2ccc(C)cc2)CC1` gave KB-V1 cytotox inactive and KB-3-1 tox inactive.
Cc1c(C(=O)NC2CCN(Cc3ccccc3)C2)oc2c(Cl)cccc12 (centres undefined) was read as VP16 counter 2.7%, SW480 rereplic inconclusive, MCF10A rereplic 16.4µM*, KB-V1 cytotox inactive, KB-3-1 tox inactive and RORg inh -15.1%.
`COC(=O)N/N=C/c1ccccc1OCc1ccccc1` gave VP16 counter 0.7%, SW480 rereplic 0.2%, MCF10A rereplic 14.1%, KB-V1 cytotox inactive, KB-3-1 tox inactive and RORg inh inconclusive.
CCc1ccccc1N1C(=O)CC(Sc2nccc(C)n2)C1=O (centres undefined) was read as VP16 counter inconclusive, SW480 rereplic 1.3%, MCF10A rereplic -1.8%, KB-V1 cytotox inactive, KB-3-1 tox inactive and RORg inh inconclusive.
`COc1ccc(C(C)(NC(C)=O)c2nc(-c3cccc(F)c3)cs2)cc1` (centres undefined) gave KB-V1 cytotox inactive and KB-3-1 tox inactive.
`NS(=O)(=O)c1ccc(CCNC(=O)c2cc(-c3ccc(Br)cc3)nc3ccccc23)cc1` gave VP16 counter inconclusive, SW480 rereplic 8.7%, MCF10A rereplic inconclusive, KB-V1 cytotox inactive, KB-3-1 tox inactive and RORg inh 3.55µM*.
For COc1ccccc1-c1nc(SCC(=O)NCc2ccc(C)cc2)c2c(=O)n(C)c(=O)n(C)c2n1 the results were KB-V1 cytotox inconclusive and KB-3-1 tox inactive.
For COc1ccc(CCNC(=O)CSc2cccc3cccnc23)cc1OC the results were VP16 counter -0.2%, SW480 rereplic 14.0%, MCF10A rereplic -31.1%, KB-V1 cytotox inactive, KB-3-1 tox inactive and RORg inh 1µM*.
`O=C(COC(=O)/C=C/C(=O)OCC(=O)NC12CC3CC(CC(C3)C1)C2)NC12CC3CC(CC(C3)C1)C2` gave VP16 counter -10.8%, SW480 rereplic 18.4µM*, MCF10A rereplic 5.17µM*, KB-V1 cytotox inactive, KB-3-1 tox inconclusive and RORg inh -8.2%.
Cn1ccc2c(-c3ccc(C(=O)O)cc3)cc3c(c21)C1CCC3C1 (centres undefined) was read as KB-V1 cytotox inactive and KB-3-1 tox inactive.
N#Cc1cnc2nc1NCCCCCCC2 was read as KB-V1 cytotox 5.17µM* and KB-3-1 tox inconclusive.
Screening COc1ccc(CNC(=O)C(C)Sc2nc3ccccc3c(=O)n2CC2CCCO2)cc1 (centres undefined) returned SW480 rereplic -3.2%, MCF10A rereplic -1.7%, KB-V1 cytotox 5.8µM* and KB-3-1 tox inactive.
Cc1cc(/C=N/NC(=O)Cn2c3ccccc3c(=O)c3ccccc32)c(C)n1-c1ccc(Cl)cc1 was read as VP16 counter 0.4%, SW480 rereplic 15.9%, MCF10A rereplic 11.6µM*, KB-V1 cytotox inactive, KB-3-1 tox inconclusive and RORg inh -16.9%.
`CCOC(=O)N1CCN(C(=O)CSc2cc(C)nc3c(-c4ccccc4OC)c(C)nn23)CC1` gave VP16 counter 12.6µM*, SW480 rereplic 3.2%, MCF10A rereplic -1.3%, KB-V1 cytotox inconclusive, KB-3-1 tox inactive and RORg inh 20µM*.
`COc1ccc(C(=O)NC(=S)Nc2ccccc2[N+](=O)[O-])cc1OC` gave VP16 counter 16.8%, SW480 rereplic -2.5%, MCF10A rereplic -14.9%, KB-V1 cytotox inactive, KB-3-1 tox inconclusive and RORg inh 7.08µM*.
`CC(=O)c1ccc(NC(=O)N2CCN(c3cccc(Cl)c3)CC2)cc1` gave SW480 rereplic -1.2%, MCF10A rereplic inconclusive, KB-V1 cytotox 23.1µM*, KB-3-1 tox inactive and RORg inh inconclusive.
Screening CC(C)(C)n1ncc2c(=O)n(CC(=O)c3ccccc3)cnc21 returned VP16 counter inconclusive, SW480 rereplic -6.6%, MCF10A rereplic 0.2%, KB-V1 cytotox 14.6µM*, KB-3-1 tox inactive and RORg inh inconclusive.
`COc1cc(-c2nc3cnccn3c2Nc2ccc(C(C)C)cc2)ccc1O` gave VP16 counter 10µM*, SW480 rereplic 0.5%, MCF10A rereplic 1.3%, KB-V1 cytotox inactive, KB-3-1 tox inactive and RORg inh 14.1µM*.
For N#Cc1cc2c(=O)n3ccccc3nc2n(CCCN2CCOCC2)c1=O the results were VP16 counter -2.8%, SW480 rereplic inconclusive, MCF10A rereplic 23.1µM*, KB-V1 cytotox inactive, KB-3-1 tox inactive and RORg inh inconclusive.
For CCN(CC)c1ccc(S(=O)(=O)N2CCOCC2)cc1NC(=O)CNCc1cccc(Cl)c1 the results were SW480 rereplic 7.9%, MCF10A rereplic 3.5%, KB-V1 cytotox inconclusive and KB-3-1 tox inconclusive.
CC(=O)c1c(C)n(CCO)c2ccc(O)cc12 was read as VP16 counter -0.7%, SW480 rereplic -11.5%, MCF10A rereplic -6.2%, KB-V1 cytotox inactive, KB-3-1 tox inactive and RORg inh 1.8%.
Screening Cc1ccc(C)c(C(=O)c2ccccc2NC(=O)c2ccccn2)c1 returned VP16 counter -9.3%, SW480 rereplic inconclusive, MCF10A rereplic 7.31µM*, KB-V1 cytotox inconclusive, KB-3-1 tox inconclusive and RORg inh -12.1%.
